High-throughput results as filed in PubChem.
Rows were chosen to be rich in hits. Some 3.9% of all compounds tested hit in one or more screens of this group.
HT1080 IDH1KD tx – kills HT-1080 cells with IDH1 knockdown | AID 686971 | Potency, µM (highest dose often 46.1 µM), most hits filed as cytotoxic | HT-1080 IDH1 knockdown viability, ATP luminescence, 48 h | actives 2% (n = 360,000)
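% activity derives from luminescence (CellTiter-Glo), normalised to DMSO and no-cell wells. HT-1080-IDH1KD cells, 750/well, had 48 h compound exposure at 37 °C.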
TGFb inhibitor – TGF-b pathway inhibition. HepG2 CAGA-GFP TGF-b/SMAD3 reporter, GFP fluorescence, 18 h; TGF-beta stimulated, 500 pg/mL final. Potency, µM (top dose mostly 46.1 µM), actives largely listed as inhibitors. actives 1.2% (n = 410,000); also: nearly all actives have a fitted effect of over 65% in size
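Cell-based qHTS in HEPG2 carrying a CAGA-GFP Smad reporter; compounds added before 500 pg/mL final TGF-beta, 18 h incubation at 37 degrees C, GFP fluorescence quantified per cell by imaging cytometry.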
HT1080-NT tox – kills 2HG-producing HT-1080-NT fibrosarcoma cells; HT-1080-NT fibrosarcoma viability, CellTiter-Glo ATP luminescence, 48 h; Potency, µM (series often up to 46.1 µM), most hits filed as cytotoxic; actives 1.6% (n = 360,000); AID 686970;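 also: NT is the 2HG producing partner of a matched IDH1 knockdown line; nearly all actives have a fitted effect of over 55% in size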
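Fibrosarcoma NT cells, 750 per well in 5% FBS RPMI, were exposed to compound for 48 hours. Viability: CellTiter-Glo luminescence.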
HepG2 tox – counter-screen for TGF-b inhibitors: cytotoxicity in HepG2 cells; HepG2 CAGA-GFP viability, ATP luminescence, 18 h; Potency, µM (doses to about 46.1 µM), actives largely listed as cytotoxic; actives 0.76% (n = 410,000)
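HepG2 CAGA-GFP cells (1000/well, DMEM with 1% FBS) received compound, then TGF-beta at 500 pg/mL final, and were incubated 18 hours at 37 degrees C. Viability was read by CellTiter-Glo luminescence. Media-only wells were set as complete cell-killing and DMSO as no toxicity.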
S2 tox – cell viability loss in ATXN counter-screen; S2 cells (HEK-293 line with an ATXN2-luciferase reporter) viability, CellTiter-Fluor protease fluorescence, 24 h; Potency, µM (top dose mostly 56.7 µM), hits mostly cytotoxic; actives 0.49% (n = 400,000); also: nearly all actives have a fitted effect of over 40% in size
ATXN2 expr inh – ATXN2 expression inhibition; Potency, µM (highest dose often 57 µM), hits mostly inhibitors; HEK-293 ATXN2-luciferase reporter, luminescence, 24 h; actives 0.72% (n = 360,000); also: nearly all actives have a fitted effect of over 55% in size
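qHTS (up to 57 uM final) was run with 24 h compound exposure of reporter cells at 37 °C. Each well was multiplexed: SteadyGlo luminescence measured ATXN2-luciferase expression after a fluorogenic Gly-Phe-AFC viability readout (25 uM final).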
Of the large screens only hits and unclear results are named; the others gave an inactive call. Calls follow the shape of the dose curve; as a rule, active = well fitted curve in the direction sought with a large enough effect; inconclusive = small, poorly fitted or top-dose-only effect, or another doubt; inactive = no such curve, though single readings can be large; an effect the other way counts as inactive or inconclusive.

CCO[C@@H]1OC(C(=O)N2CCN(Cc3ccccc3)CC2)=C[C@H](c2ccc(C(F)(F)F)cc2)[C@H]1CCCO	TGFb inhibitor 13µM, S2 tox inconclusive
CN1CCN(Cc2nc3ccccc3c(=O)n2Cc2nc(-c3ccc([N+](=O)[O-])cc3)cs2)CC1	HT1080 IDH1KD tx 21µM, TGFb inhibitor 16µM, HT1080-NT tox 21µM, HepG2 tox 11µM, S2 tox inconclusive, ATXN2 expr inh inconclusive
Cc1ccc(OCCOCCNC(C)C)c(Br)c1	none
CN(C)c1ccc(C(=O)c2ccccc2C(=O)O)cc1[N+](=O)[O-]	none
CCOc1ccc(/C=C/C(=O)Nc2ccc(C(N)=O)cc2)cc1OC	none
COc1ccc(S(=O)(=O)c2c(Nc3ccc(F)cc3)sc(C(=O)c3ccc(C)cc3C)c2N)cc1	S2 tox inconclusive, ATXN2 expr inh inconclusive (no result: HT1080 IDH1KD tx, HT1080-NT tox)
CCOC(=O)c1c(-c2ccc(C)cc2)csc1NC(=O)c1cc(=O)c2cc(Cl)ccc2o1	none (no result: HT1080 IDH1KD tx, HT1080-NT tox)
CC(Nc1nc(N2CCNCC2)nc2ccccc12)c1ccccc1 (configuration not stated)	HT1080 IDH1KD tx 15µM, TGFb inhibitor inconclusive, HT1080-NT tox inconclusive, S2 tox inconclusive, ATXN2 expr inh inconclusive
COc1ccccc1N(C(=O)CCl)c1cn(C(C)=O)c2ccccc12	HT1080 IDH1KD tx 7.31µM, TGFb inhibitor 11.2µM, HT1080-NT tox 1.46µM, HepG2 tox 11.2µM, S2 tox 6.31µM (no result: ATXN2 expr inh)
O=C(NCc1ccccc1C(F)(F)F)c1cccc2c1C(=O)c1ccc(N3CCC(N4CCCCC4)CC3)cc1S2(=O)=O	S2 tox inconclusive, ATXN2 expr inh 28.2µM
CCN(C(=O)CN1C(=O)COc2ccc(S(=O)(=O)N3CCOCC3)cc21)c1cccc(C)c1	none (no result: HT1080 IDH1KD tx, HT1080-NT tox, S2 tox, ATXN2 expr inh)
CC(C)=NOc1cc(NC(=O)CCl)cc([N+](=O)[O-])c1	HT1080 IDH1KD tx 9.2µM, TGFb inhibitor 6.3µM, HT1080-NT tox 5.8µM, S2 tox 25µM, ATXN2 expr inh inconclusive
O=C(OCn1ncc(Cl)c(Cl)c1=O)c1ccccc1Cl	HT1080 IDH1KD tx 5.8µM, HT1080-NT tox 7.3µM, ATXN2 expr inh inconclusive (no result: S2 tox)
Cc1ccccc1C(=O)Nc1ccc2nc(N3CCCCC3)cc(C)c2c1	S2 tox inconclusive (no result: HT1080 IDH1KD tx, HT1080-NT tox)
COc1cc(C(=O)Nc2cccc(C)n2)ccc1OCC(=O)N1CCOCC1	none
CN(C)N=Nc1nc[nH]c1C(N)=O	HT1080-NT tox inconclusive, ATXN2 expr inh inconclusive
Cn1cc(-c2cc3n(n2)CCC(=O)N3CC(=O)NCc2ccc(Cl)cc2)c2ccccc21	none (no result: HT1080 IDH1KD tx, HT1080-NT tox)
COc1ccc(/C=N/Nc2nnc(-c3ccccc3)c(=O)[nH]2)cc1	HT1080 IDH1KD tx 13µM, HT1080-NT tox 13µM
COc1ccc(C2CC(c3ccc4ccccc4c3)=NN2C(=O)COC(=O)C2CCC(=O)N2)cc1 (configuration not stated)	HT1080 IDH1KD tx inconclusive, HT1080-NT tox inconclusive
CCn1cc(C(=O)NCc2ccco2)c(=O)c2cc(S(=O)(=O)N3CC(C)CC(C)C3)ccc21 (configuration not stated)	HT1080 IDH1KD tx 5.8µM, TGFb inhibitor inconclusive, HT1080-NT tox 4.11µM, ATXN2 expr inh inconclusive
CCCNC(=O)c1ccc2c(c1)N=C(C)c1c(C)ccc(C)c1S2	TGFb inhibitor inconclusive, S2 tox inconclusive (no result: HT1080 IDH1KD tx, HT1080-NT tox)
COc1ccc(-c2csc(NC(=O)Cc3ccccc3F)n2)cc1OC	TGFb inhibitor inconclusive
CCC(C)(C)C1CCC2(CC1)NC(=S)N(c1ccccc1)N2 (configuration not stated)	HT1080 IDH1KD tx 18.4µM, HT1080-NT tox inconclusive (no result: ATXN2 expr inh)
CC(C)(C)C(=O)Cn1ncc(Cl)c(Cl)c1=O	HT1080 IDH1KD tx inconclusive, HT1080-NT tox 13µM, S2 tox 7.9µM (no result: ATXN2 expr inh)
CCn1cc(C(=O)NCc2ccco2)c(=O)c2cc(S(=O)(=O)N3CCC(C)CC3)ccc21	HT1080 IDH1KD tx inconclusive, TGFb inhibitor inconclusive, HT1080-NT tox inconclusive
